Assay results: PubChem BioAssay (NCATS)
Records with an inconclusive call do not appear. Calls of active or inactive are those of the source. Calls come from the whole dose curve; as a rule, active = well fitted curve in either direction with a large enough effect (not every such curve was filed as active); inconclusive = small, poorly fitted or top-dose-only effect, or another doubt; inactive = flat fitted curve, though single readings scatter.
% is set by controls: 0 for no effect and ±100 for the full control effect.

Assay: Stat Signaling Pathway (AID 446);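 note: SIE-controlled beta-lactamase reporter measured as 460/530 nm FRET emission ratio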
Conditions: ME-180 (cervical carcinoma) SIE beta-lactamase reporter, IL-6 stimulated, 5 h; at 17.2 µM (top of the series) unless noted
Summary of the method: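 Overnight-plated ME-180 cells bearing a STAT Inducible Element beta-lactamase reporter; 5 h co-exposure to compound and 40 pM IL-6; values normalized to 300 pM IL-6 and 125 nM JAK inhibitor controls.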
With COc1ccc2c(c1OC)C(=O)N1c3ccccc3C(=O)N(c3ccc(F)cc3)C21 (stereo not given) the activity, negative = inhibition was -12.3% (inactive).
For CCc1nc2sc3c(c2c(=O)o1)CCCC3, the activity, negative = inhibition was 3.67% (inactive).
For CCOC(=O)c1c(SC)nc(SC)c2c1CCC2, the activity, negative = inhibition was -4.26% (inactive).
For Clc1ccc(-c2nnc3sc(Cc4cccs4)nn23)c(Cl)c1, the activity, negative = inhibition was 12.6% (inactive).
In the case of CN(C)c1nc(OCCOC(=O)Nc2ccc(Cl)cc2Cl)nc(N(C)C)n1, the activity, negative = inhibition is reported as -7.35% (inactive).
In the case of CCc1nnc(NC(=O)CSc2nc(C)c3c(c2C#N)CCCC3)s1, the activity, negative = inhibition is reported as -23.4% (inactive).
With CCc1nnc(NC(=O)c2c(O)c3c([nH]c2=O)CCCC3)s1 the activity, negative = inhibition was 4.12% (inactive).
For CC1(C)Cc2c(sc3c2C2=NCCN2C=N3)CO1, the activity, negative = inhibition was 1.72% (inactive).
In the case of CCC1CCCCN1c1nc(-c2cccc(OC)c2O)nc2ccccc12 (stereo not given), the activity, negative = inhibition is reported as -4.92% (inactive).
For N#Cc1c(N2CCOCC2)nc(N2CCCCC2)c2c1CCN(C1CCCCC1)C2, the activity, negative = inhibition was 4.09% (inactive).
For c1ccc(C2Nc3ccccc3-c3nc4ccccc4n32)nc1 (stereo not given), the activity, negative = inhibition was -0.281% (inactive).
In the case of COc1ccc(Cn2c(N)c(C#N)c3nc4ccccc4nc32)cc1OC, the activity, negative = inhibition is reported as 11.6% (inactive).
With Cc1nnc(NCc2n[nH]c(=O)c3ccccc23)c2ccccc12 the activity, negative = inhibition was 25.1% (inactive).
With CCOC(=O)c1cc2c(=O)n3cccc(C)c3nc2n(CCc2ccccc2)c1=N the activity, negative = inhibition was 29.4% (inactive).
For CCN(CC)CCNc1nc(-c2ccco2)c2c(c1C#N)CC(C)(C)OC2, the activity, negative = inhibition was 14.7% (inactive).
With CCSc1nc2sc3c(c2c2nnc(SCC(=O)NCc4ccco4)n12)CCCC3 the activity, negative = inhibition was -18.7% (inactive).
For COc1cc2c(C(=O)N3CCN(c4ccccc4)CC3)c(C)oc2cc1Br, the activity, negative = inhibition was -12.8% (inactive).
With CCN(CC)C(=O)CSc1nc2ccccc2c(=O)n1CC1CCCCC1 the activity, negative = inhibition was -17.5% (inactive).
In the case of COc1cccc(C(=O)OC2CCCN(C)C2)c1 (stereo not given), the activity, negative = inhibition is reported as 4.49% (inactive).
With Cc1nc(NS(=O)(=O)c2ccccc2)sc1NC(=O)OCCN(C)C the activity, negative = inhibition was 0.248% (inactive).
In the case of Cn1nnc2c(sc3nc(N4CCOCC4)c4c(c32)CCCC4)c1=O, the activity, negative = inhibition is reported as -0.897% (inactive).
In the case of C=CCSc1nnc2n(-c3ccccc3OC)c(=O)c3c4c(sc3n12)CCC4, the activity, negative = inhibition is reported as 6.42% (inactive).
In the case of CN(CC(O)COc1ccc(OCC(O)CN(C)C2CCCCC2)cc1)C1CCCCC1 (stereo not given), the activity, negative = inhibition is reported as 12.2% (inactive).
With COC(=O)c1c(NC(=O)c2nn(C)cc2Cl)sc2c1CCCC2 the activity, negative = inhibition was -10.7% (inactive).
With Cn1ccnc1C(O)c1ccc(OCc2ccccc2)cc1 (stereo not given) the activity, negative = inhibition was 2.08% (inactive).
With O=C(NCc1cccnc1)/C(=N\O)c1ccccc1 the activity, negative = inhibition was 0.749% (inactive).
In the case of COc1ccc(OC)c2c1CCC2=O, the activity, negative = inhibition is reported as 6.79% (inactive).
For CCOC(=O)c1[nH]c2ccc(F)cc2c1NC(=O)CCN1CCSCC1, the activity, negative = inhibition was 0.475% (inactive).
For c1ccc2c(N3CCCCC3)nc(N3CCCCC3)nc2c1, the activity, negative = inhibition was -3.49% (inactive).
With Cc1cccc(NC(=O)c2c(C)cc(=O)oc2C)n1 the activity, negative = inhibition was 4.29% (inactive).
For OCCN(CCO)c1ncnc2c1sc1nc(N3CCOCC3)c3c(c12)CCCC3, the activity, negative = inhibition was -21.5% (inactive).
For CC(=Nc1ccc(C)c(C)c1)C1=C(O)CCC1=O, the activity, negative = inhibition was 24.8% (inactive).
In the case of CCCCN(CCCC)C(=O)CSc1nnc2n(C)c(=O)c3c4c(sc3n12)CCCC4, the activity, negative = inhibition is reported as -16.8% (inactive).
For COc1ccc(C2=CC(c3ccc(C)cc3)n3nnnc3N2)cc1 (stereo not given), the activity, negative = inhibition was -14.7% (inactive).
For C=CCn1c(SCC#N)nc2c(c1=O)C(C)(C)Cc1ccccc1-2, the activity, negative = inhibition was -1.93% (inactive).
In the case of Cc1ccsc1C1NC(=O)c2c(sc3c2CCCC3)N1 (stereo not given), the activity, negative = inhibition is reported as -6.73% (inactive).
For COc1ccc(-n2c(SCC(N)=O)nc3sc4c(c3c2=O)CCN(C)C4)cc1, the activity, negative = inhibition was 2.19% (inactive).
With C=CCNc1sc(C(=O)C2CC2)c(N)c1C#N the activity, negative = inhibition was -6.27% (inactive).
With CCCSc1nc(N2CCOCC2)c2c(c1C#N)CCCC2 the activity, negative = inhibition was -3.09% (inactive).
In the case of O=C(CN1C(=O)c2ccccc2C1=O)NCc1ccccn1, the activity, negative = inhibition is reported as 10.5% (inactive).
